According to PubChem BioAssay (NCI):
Several values for one entry are separate records, joined by “and”; a condition that tells them apart may be missing. Identical values can stand only once. This is part of a sample that, as a whole, favours compounds with a hit. Of some 83,000 tested, about 20% had one in any assay.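 Compound tested at a single concentration for 48 hours in 96-well plates; a percent growth value below 10 was scored as active.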 A number with no mark means an inactive call. Activity calls are given as the source filed them.

Key:
Experiment in all cases: NCI-60 one-dose screen, 48 h (100 = growth as untreated, 0 = no growth, -100 = all killed)
Conditions in all cases: 10 µM unless noted
[1] = system: DU-145 prostate
[2] = system: K-562 leukemia
[3] = system: MALME-3M melanoma
[4] = system: MDA-MB-231 breast
[5] = system: RXF 393 renal
[6] = system: SF-268 CNS
[7] = system: SF-295 CNS
[8] = system: SF-539 CNS
[9] = system: UACC-257 melanoma
[10] = system: M14 melanoma

Structure (SMILES) | growth [1] | growth [2] | growth [3] | growth [4] | growth [5] | growth [6] | growth [7] | growth [8] | growth [9] | growth [10]
COc1ccc2[nH]c(O)c(N=Nc3nc(-c4ccccc4)cs3)c2c1 | 34.6% | 28.9% | 22.5% | 60.1% | 4.35% (active) | 17.1% | -8.96% (active) | -11.9% (active) | 59.3% | 55.6%
COC(=O)c1c(C(=O)OC)c2c3ccccc3c3ccccc3n2c1C(=O)C(C)(C)C | 95.7% | 47.1% | 100% | 73.5% | 82.3% | 89.3% | 81.7% | 83.3% | 94.8% | 74.3%
CS(=O)(=O)Nc1cc(-c2ccc3ncnc(Nc4ccc(OCc5cccnc5)c(Cl)c4)c3c2)cnc1Cl | 16.5% | 9.57% (active) | -34.8% (active) | -57.9% (active) | 0.962% (active) | 14.6% | -14.9% (active) | -38% (active) | 1.79% (active) | 2.98% (active)
FC(F)(F)CN1CCN(CCn2c(C(F)(F)F)cc3c(Cl)ncnc32)CC1 | 30.9% | -20.3% (active) | 77.3% | -35.6% (active) | 59.7% | -18.5% (active) | 67.1% | 66.6% | 45.7% | -66.7% (active)
O=C(c1ccc(Cl)cc1)C1[C@H](c2ccccc2Cl)[C@@H](c2ccccc2)NC12C(=O)Nc1ccc(Cl)cc12 (stereo not given in full) | -28.5% (active) | -45.1% (active) | -39.5% (active) | -96.1% (active) | -93.1% (active) | -36.6% (active) | -85.9% (active) | -78.4% (active) | -15.5% (active) | -82.9% (active)
Oc1ccc(Cl)c(Nc2nc(SCCN3CCOCC3)nc3c2cnn3CC(Cl)c2ccc(Br)cc2)c1 (stereo not given) | 35% | -22.9% (active) | 12.2% | -3.97% (active) | -14.2% (active) | 40.8% | 13% | 29.2% | 28.2% | 25%
COc1ccc(-c2nc3ccccc3n2CC(=O)N=Nc2c(O)[nH]c3ccc(OC)cc23)cc1 | 3.7% (active) | 32.5% | 30.6% | 66.5% | 10.6% | 77.5% | 104% | -34.7% (active) | 60.8% | 64.5%
O=C(N/N=C/c1c[nH]c2ccccc12)Nc1ccc(F)c(Cl)c1 | 61.5% | 15.4% | 56.3% | 61.3% | 18.3% | 39.7% | 13.8% | 27.3% | 60.9% | 33.7%
NNc1ncnc2sc3c(c12)CCN(Cc1ccccc1)C3 | 61.7% | 19% | 70.4% | 40.8% | 69.3% | 43.8% | 45.2% | 52.8% | 47% | 62.9%
C=CCSc1nnc(-c2c(C)nc3sccn23)o1 | 110% | 98.3% | 109% | 92.6% | 99.9% | 110% | 89.2% | 90.4% | 86.9% | 92.5%
COc1ccc(C(=O)c2cc(C(C)=O)c3c(C)cc(C)cn23)cc1 | 66.9% | 86.4% | 72.1% | 75.3% | 8.06% (active) | 23.5% | 31% | 23.8% | 79.2% | 84.9%
Clc1ccc(-c2nc3ccc(-c4nnc(SCc5ccccc5)o4)cc3[nH]2)cc1 | 54.9% | 36.7% | 29.4% | -11.9% (active) | -4.87% (active) | 60% | -73.4% (active) | -28% (active) | 62.2% | 67.9%
CC1(C)CC(=O)C2=C(C1)OC(N)=C(c1nc3ccccc3[nH]1)C2c1ccc(Cl)cc1 (stereo not given) | 74% and 99.8% | 61.5% and 104% | 41.8% and 97.3% | 79.1% and 105% | 55% and 106% | 67.8% and 102% | 22.9% and 103% | 29.3% and 106% | 97.4% and 109% | 85.6% and 118%
COc1cc2cc(C(=O)N3C[C@@H](CCl)c4c3cc(OC(=O)N(CCC(=O)N3CCN(C)CC3)[C@H]3CCSSC3)c3ccccc43)[nH]c2c(OC)c1OC | -10.5% (active) | -8.96% (active) | -96.7% (active) | -74.8% (active) | -94.5% (active) | -10.3% (active) | -65.9% (active) | -80.3% (active) | -61.9% (active) | -77.2% (active)
COc1cc(C2C(C(=O)OCc3ccccc3)=C(C)Nc3nc4ccccc4n32)cc(OC)c1OC (stereo not given) | 59.3% | 20.7% | -16.7% (active) | -26.7% (active) | -39.6% (active) | 15.1% | 3.38% (active) | -44.5% (active) | 30.2% | 27.1%
N#Cc1ccc(C(=O)NNC(=O)CSc2nc3sc4c(c3c(=O)n2-c2ccc(Cl)cc2)CCCC4)cc1 | 70.4% | 63.4% | 39.5% | 3.65% (active) | 47.5% | 92.7% | 62.7% | -43.9% (active) | 91.4% | 44.7%
Nc1cc(-c2c[nH]c3ccc(Cl)cc23)nc2cc(-c3c[nH]c4ccccc34)nn12 | 8.69% (active) | 6.27% (active) | -68.2% (active) | -79.2% (active) | -21.5% (active) | 9.75% (active) | -79.4% (active) | -81.5% (active) | -73.2% (active) | -25.8% (active)
CC(C)(C)OC(=O)N1C/C(=C\c2ccc(F)cc2)C(=O)/C(=C/c2ccc(F)cc2)C1 | 9.97% (active) | 9.9% (active) | -75.5% (active) | -54.4% (active) | -88.1% (active) | -46.1% (active) | -75.1% (active) | -98.3% (active) | -42.1% (active) | -71.5% (active)
CS(=O)(=O)Nc1cc(-c2ccc3ncnc(N4CCc5cc(F)c(Cl)cc54)c3c2)cnc1Cl | 10.5% | 35.8% | -21.2% (active) | -17.8% (active) | -5.59% (active) | 14.9% | -23.8% (active) | -22.7% (active) | -2.81% (active) | 9.59% (active)
COc1cncc(-c2ccc3ncnc(N4CCc5ccc(Cl)cc54)c3c2)c1 | 24.6% | 12.6% | 44.2% | 29.4% | -18.1% (active) | 46.7% | 20.3% | 33.2% | 63.5% | -52.4% (active)
CN(C)CCCc1ccc(Nc2cnn(C)c(=O)c2Cl)cc1 | 116% | 89.8% | 88.8% | 108% | 90.2% | 113% | 89.2% | 94% | 98.5% | 100%
Cn1cc(Nc2ncnc(-c3ccc(N4CCCC4)c(C#N)c3)n2)cn1 | 66.5% | 29.8% | 74.8% | 63.6% | 50.8% | 71.9% | 93.2% | 65.2% | 94% | 53.5%
O=C(Cn1c(/C=C/c2ccc([N+](=O)[O-])cc2)nc2ccccc2c1=O)Nc1ccccc1 | 78.6% | 79.6% | 85% | 46.7% | 27.4% | 58.9% | 72.2% | 21.1% | 101% | 81.2%
Cn1cc(-c2cc3nc(-c4c[nH]c5ccccc45)cc(N)n3n2)c2ccccc21 | 11.6% | -7.67% (active) | -92.8% (active) | -93.2% (active) | 82.7% | 77.1% | -61.2% (active) | -97.4% (active) | -88.4% (active) | -60.5% (active)
CC[C@]12C=CCN3CC[C@]4(C(=C(C(=O)OC)C1)Nc1cc(OC)c([C@@H]5[C@H]6O[C@H]6[C@@]6(CC)CC(C(=O)OC)=C7Nc8cc(O)ccc8[C@@]78CCN5[C@@H]68)cc14)[C@@H]32 | 23.2% | -3.65% (active) | -77.4% (active) | -54.2% (active) | -34.2% (active) | 22.3% | -47.2% (active) | -38.4% (active) | -10.2% (active) | -28.4% (active)
